# Screens deposited in PubChem BioAssay by National Center for Advancing Translational Sciences (NCATS).
# TDP1 inh: TDP1 (human) enzyme inhibition. 350,000 tested, 0.28% active. Potency, µM (top dose mostly 130 µM), without a hit: at the highest dose activity change, negative = inhibition, usual class: inhibitors. recombinant TDP1, AlphaScreen DNA substrate cleavage. AID 485290; also: % is scaled to controls: 0 for no effect and ±100 for the full control effect; nearly all actives have a fitted effect of over 40% in size
# Target sequence (Q9NUW8 whole entry, looked up): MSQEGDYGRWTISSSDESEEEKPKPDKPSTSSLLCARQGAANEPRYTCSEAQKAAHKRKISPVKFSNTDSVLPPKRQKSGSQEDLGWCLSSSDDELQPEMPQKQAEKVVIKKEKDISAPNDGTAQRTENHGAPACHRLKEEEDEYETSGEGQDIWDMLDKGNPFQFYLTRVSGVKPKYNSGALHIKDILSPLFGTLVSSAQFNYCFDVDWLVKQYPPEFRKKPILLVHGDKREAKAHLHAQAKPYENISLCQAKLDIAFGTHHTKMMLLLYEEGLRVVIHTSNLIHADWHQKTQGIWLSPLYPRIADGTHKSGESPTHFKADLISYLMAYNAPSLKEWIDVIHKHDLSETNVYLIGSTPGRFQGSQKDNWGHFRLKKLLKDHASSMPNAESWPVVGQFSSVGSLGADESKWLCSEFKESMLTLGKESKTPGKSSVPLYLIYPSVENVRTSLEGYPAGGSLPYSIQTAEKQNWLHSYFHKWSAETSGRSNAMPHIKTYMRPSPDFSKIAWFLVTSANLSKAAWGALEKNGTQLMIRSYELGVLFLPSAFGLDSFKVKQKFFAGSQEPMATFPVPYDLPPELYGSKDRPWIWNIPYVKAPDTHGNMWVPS
#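 Enzyme-compound mixtures sat 15 min at room temperature, followed by a 5 min reaction with 15 nM final substrate and 10 min with AlphaScreen beads. Recombinant human Tdp1 was used at 1 nM final.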
# Pin1 inh: human Pin1 inhibition. Pin1 FP peptide displacement, HiFluor488, 10 min. 390,000 tested, 0.009% active. Potency, µM (series often up to 115 µM), inactives show top-dose activity, negative = inhibition, usual class: inhibitors. Q13526; active = well fitted inhibition curve with a large enough effect in the polarisation, with a control signal flat, not every such curve was filed as active; inconclusive = small, poorly fitted or top-dose-only effect, or effect the other way, or a change in a side signal; inactive = no such curve, though single readings can be large or run the other way; the % refers to the polarisation; also: % is scaled to controls: 0 for no effect and ±100 for the full control effect
# PLK1 PBD block: inhibitors of human PLK1 polo-box domain binding; Plk1 PBD binding of FITC phosphopeptide, fluorescence polarization; 360,000 tested, 2.8% active; AID 720504; Potency, µM, without a hit: max response, negative = inhibition, actives largely listed as inhibitors; P53350; also: series mostly up to about 57 µM; % is scaled to controls: 0 for no effect and ±100 for the full control effect; nearly all actives have a fitted effect of over 65% in size
# Tb PFK inh: inhibitors of T. brucei phosphofructokinase; O15648; T. brucei PFK, ADP-Glo luminescence; AID 485367; 330,000 tested, 0.17% active; Potency, µM (doses to about 57.5 µM), for the others: top-dose activity, negative = inhibition, most hits filed as inhibitors;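 also: 0% = uninhibited 1x PFK enzyme wells and -100% = no-enzyme wells; nearly all actives have a fitted effect of over 60% in size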
#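 PFK 1.25 nM, F6P 0.5 mM, ATP 0.1 mM, 0.1 M TEA pH 8.0, 5 mM MgCl2, 0.01% Tween20, 0.1% BSA; 45 min RT. ADP-Glo readout. qHTS titration up to 57 uM; curves fitted, compounds curve-classed.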
# S-ASM inh: inhibitors of human secretory acid sphingomyelinase; P17405; placental ASM, HMU-PC fluorogenic substrate, 60 min; Potency, µM (top dose mostly 57.5 µM), for inactives: at the highest dose activity change, negative = inhibition, most hits filed as inhibitors; 340,000 tested, 0.006% active; AID 504937
#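 Fluorescence read-out (Ex 386 nm, Em 447 nm) after stopping the reaction at pH 10. Enzyme: ASM from human placenta; substrate HMU-PC0, 9 uM final; 60 min, 37 °C. Compound preincubation 10 min, ambient temperature.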
# VDR inhibitor: blocks the human vitamin D receptor; VDR-SRC2-3 peptide fluorescence polarization, 2 h; 400,000 tested, 0.93% active; P11473; Potency, µM, without a hit: max response, negative = inhibition, hits mostly inhibitors; also: % is scaled to controls: 0 for no effect and ±100 for the full control effect
#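 The screen uses fluorescence polarization to detect compounds that interfere with recruitment of the SRC2-3 coactivator peptide to VDR; plates are read after 2 h at room temperature.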
# Numbers without * were called inactive; ? = inconclusive; . = no result given; [ ] = remark or other dose. Rows were chosen to be rich in hits. Some 3.1% of all compounds tested hit in one or more screens of this group. Unless noted, calls follow the shape of the dose curve; as a rule, active = well fitted curve in the direction sought with a large enough effect; inconclusive = small, poorly fitted or top-dose-only effect, or another doubt; inactive = no such curve, though single readings can be large; an effect the other way counts as inactive or inconclusive. Potency is read from the fitted curve at half-maximal effect.
SMILES,TDP1 inh,Pin1 inh,PLK1 PBD block,Tb PFK inh,S-ASM inh,VDR inhibitor
COc1ccc2cc(C(N)=O)c(=Nc3ccccc3)oc2c1,0%,-1%,-8%,0%,-5%,-6%
O=C(Nc1cccc(Cl)c1)OCCOC(=O)Nc1cccc(Cl)c1,.,-3%,-1%,.,-28%,2%
Oc1ccc(/C=C/c2ccccc2)c2cccnc12,1%,-1%,.,.,.,.
CCNc1cc2c(cc1O)CCC1C2CCC2(C)C(O)CCC12 (stereo not drawn),.,3%,?,.,-2%,79µM*
O=C1NC(=O)C2(N1)C(=O)c1cccc3cccc2c13 (stereo not drawn),.,.,11µM*,.,.,.
COCCCNC(=S)N1CCN(S(=O)(=O)c2ccc(OC)cc2)CC1,0%,14%,21µM*,0%,-4%,-5%
Brc1ccccc1-c1nnc(CSc2nncn2-c2ccccc2)o1,5%,2%,27µM*,2%,-3%,-18%
N[C@@H](C(=O)O)[C@@H](CC(=O)O)c1ccc(Cl)cc1,-4%,.,.,.,.,3%
CCC(C)C(N)C(=O)NC(CC(N)=O)C(=O)NC(CC(C)C)C(=O)NC(CCCCN)C(=O)NC(C)C(=O)NC(CC(C)C)C(=O)NC(C)C(=O)NC(C)C(=O)NC(CC(C)C)C(=O)NC(C)C(=O)NC(CCCCN)C(=O)NC(CCCCN)C(=O)NC(C(=O)NC(CC(C)C)C(N)=O)C(C)CC (stereo not drawn),13%,.,.,.,.,-17%
O=C(CN1C(=O)C(c2ccccc2)Oc2cccnc21)NCc1ccccc1F (stereo not drawn),0%,-1%,7.5µM*,6%,3%,?
COc1cc2c(c(OC)c1OC)-c1c(cc(OC)c(OC)c1OC)CC(C)C(C)C2 (stereo not drawn),6%,.,.,.,.,-17%
Brc1cc2c(cc1Br)OCCOCCOCCOCCO2,-1%,-11%,4.2µM*,0%,8%,28µM*
Cc1cc(C)nc(N/N=C/c2sccc2C)n1,-5%,-3%,19µM*,0%,5%,?
Cc1ccc(-c2n[nH]c(=S)n2Cc2ccccc2)cc1,2%,0%,-8%,-12%,-6%,-13%
Cc1cc(Cl)c(O)c(-n2nc3ccccc3n2)c1,3%,-10%,24µM*,-5%,-2%,-25%
CN1C(=O)N(C)c2ccc(Br)c3cccc1c23,.,4%,30µM*,-1%,-11%,?
COc1cc(C)c(S(=O)(=O)N2CCCC2)cc1C(C)C,-8%,-3%,27µM*,1%,-1%,-9%
CCOC(=O)c1c(C)nc(C)c(C(=O)OCC)c1-c1ccc(O)c(OC)c1,0%,3%,6.7µM*,-2%,-3%,?
Cn1c(CNC(=O)CNC(=O)c2cccc(Cl)c2)cc(=O)n(C)c1=O,0%,-7%,-1%,-4%,2%,7%
CCOCCc1nnc(NC(=O)c2cc(OC)c(OC)c(OC)c2)s1,7%,1%,-12%,-2%,2%,-12%
Cc1ccc(NC(=S)N(CCCN2CCOCC2)Cc2cccs2)c(C)c1,-1%,2%,19µM*,-7%,3%,-3%
N#Cc1c(C(F)(F)F)cc(-c2cccs2)nc1SCC(=O)Nc1ccc(Cl)cc1,.,?,.,.,.,-25%
COc1ccc(NC(=O)COc2ccc(-c3nn(C)c(=O)c4ccccc34)cc2)cc1,3%,-3%,24µM*,0%,5%,?
CC(=O)c1cccc(NC(=O)N2CCCC2C(=O)Nc2cccc(C)c2)c1 (stereo not drawn),1%,-9%,-1%,1%,0%,-1%
O=C(O)c1ccc2c(c1)N(Cc1ccccc1)C(=O)c1ccccc1S2=O (stereo not drawn),-7%,-1%,27µM*,-6%,1%,-28%
SMILES,TDP1 inh,Pin1 inh,PLK1 PBD block,Tb PFK inh,S-ASM inh,VDR inhibitor
Brc1ccc(-c2csc(N3CCCCC3)n2)cc1,.,.,.,0%,.,.
COc1ccc(-c2nc(SCC(=O)c3ccc(OC)c(Br)c3)n[nH]2)cc1,9%,-8%,.,.,.,22%
Nc1ccccc1SC/C=C/CSc1ccccc1N,.,1%,12µM*,-9%,-4%,-23%
O=C(O)CCn1cc(/C=C\C(=O)c2ccc(Cl)cc2)c(-c2cccc(Br)c2)n1,5%,?,24µM*,-6%,2%,50µM*
CN(C)/[N+]([O-])=N/Oc1cc(ON=[N+]([O-])N2CCN(c3ncccn3)CC2)c([N+](=O)[O-])cc1[N+](=O)[O-],1%,-10%,.,.,.,-25%
O=C(O)c1cccc(-c2noc(-c3ccccc3F)n2)c1,1%,-1%,.,.,.,.
CC(C)(C)NC(=O)C(c1c[nH]c2ccccc12)N(C(=O)Cn1nnc(-c2ccc(F)cc2)n1)c1cccc(O)c1 (stereo not drawn),5%,18%,27µM*,0%,-23%,?
CCc1ccc(-c2csc3[n+]2CCN3C(C)=O)cc1,7%,0%,?,?,11%,25µM*
COc1ccc(NC(=O)CSC2CCCCC2)cc1,-2%,-11%,-4%,-9%,-1%,14%
Cc1ccccc1C1CC(=O)Oc2ccc(O)cc21 (stereo not drawn),5%[234 µM],.,.,.,.,?
Cc1ccc(NC2CCCN(C(=O)c3ccc4nccnc4c3)C2)cc1C (stereo not drawn),5%,-8%,-5%,2%,4%,-3%
COCc1cc(C)n(CC(=O)OC)c(=O)c1C#N,-4%,0%,-3%,6%,1%,0%
COC(=O)c1ccccc1Nc1cc(C)nc2nc(C)nn12,3%,-2%,21µM*,-8%,-3%,?
Cc1c(C(=O)N2CCCCCC2)c(S(=O)(=O)Nc2ccc(OC(F)(F)F)cc2)c(C)n1C,11%,-3%,.,.,.,0%
Cc1ccccc1NC(=O)C(=O)NCC(c1ccc2c(c1)OCO2)N1CCN(c2ccccc2)CC1 (stereo not drawn),5%,-5%,.,.,.,8%
O=C(/N=C1\NC(=O)C(F)(C(F)(F)F)S1)NC1CCCCC1 (stereo not drawn),1%,-3%,13µM*,-2%,2%,50µM*
COc1ccc(C(=O)Oc2c(OC)cc(C(=S)N3CCOCC3)cc2OC)cc1OC,.,3%,21µM*,-23%,1%,?
Cc1ccc(S(=O)(=O)Cc2nc(-c3ccc(C(=O)NCc4ccccc4)cc3)oc2C)cc1,-4%,1%,.,.,.,12%
O=C(c1ccccc1)C(CN1CCCCC1)c1ccccc1 (stereo not drawn),.,0%,?,.,1%,25µM*
